# From PubChem BioAssay (NCI)
# Compounds without any hit were thinned out: in the full panel of roughly 83,000, 20% have a hit.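 Each cell line was grown in a 96-well plate and treated with one concentration of compound for 48 hours. Values below 10 were considered active.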 Unmarked numbers belong to inactive results. The source made the active and inactive calls.
# System: SK-MEL-5 melanoma
# Experiment: NCI-60 one-dose screen, 48 h (100 = growth as untreated, 0 = no growth, -100 = all killed)
# Details: 10 µM unless noted
# Description: Growth inhibition of the SK-MEL-5 human tumor cell line is measured as a screen for anti-cancer activity. Cells are grown in 96 well plates and exposed to the test compound for 48 hours. Compounds are tested at a single concentration, which is 10^-5 M for most compounds. The reported endpoint is percent growth (GI% or GIPRCNT), where numbers from 0 - 100% represent growth inhibition, and numbers from -100% - 0 represent cell death. For example, a value of 40 represents 60% growth inhibition. A value of 0 means no net growth occurred over the course of the experiment. A value of -40 indicates 40% of cells at the beginning of the experiment died by the end of the experiment. A value of -100 means all cells are dead at the end of the experiment.
# NCI-60 Human Tumor Cell Lines Screen was performed using the standard one-dose NCI protocol, which is described in more detail at https://dtp.cancer.gov/discovery_development/nci-60/default.htm.
# Compounds with GIPRCNT values below 10 were considered active. Activity score was based on GIPRCNT using the following formula: […]
# Score is 0 for GIPRCNT values of 100 or above, 50 for GIPRCNT values of 0, and 100 for GIPRCNT values of -100.
row,SMILES,growth
1,O=C(CSc1nnc(-c2cccs2)n1-c1ccccc1)Nc1ccccc1,80.1%
2,CC(=O)Nc1ccccc1-c1nc2ccccc2s1,99%
3,CC[C@]12C=CCN3CC[C@@]4(c5ccc(OC)cc5N(C)[C@H]4[C@@](O)(C(=O)OC)[C@@H]1OC(=O)CCN1CCc4ccccc4C1)[C@@H]32,98.2%
4,CCOC(=O)c1ccc(NC2=C(Cl)C(=O)c3nc(C)ccc3C2=O)cc1,63.6%
5,COc1ccccc1/C=C/C(=O)c1nnn(-c2ccc(F)cc2)c1C,79.3%
6,COc1ccc2[nH]cc(/C=N/Nc3ccnc4cc(Cl)ccc34)c2c1,-100% (active)
7,COc1ccc(N2CCN(C3=C(Cl)C(=O)c4ncccc4C3=O)CC2)cc1,95%
8,O=C(CCl)Nc1ccc(NC(=O)c2cc(Cl)ccc2O)c(Cl)c1,57.8%
9,Cc1ccc(NC(=O)/C=C/c2ccc(OCCCOc3ccc4c(C)cc(=O)oc4c3)cc2)cc1,76.9%
10,Cc1ccccc1N1CCN(C2=C(Cl)C(=O)c3ncccc3C2=O)CC1,88.8%
11,O=C(COc1ccc(/C=C2\C(=O)Nc3ccc(Cl)cc32)cc1)Nc1ccc(Cl)cc1,78%
12,C#C[C@]1(O)CC[C@H]2[C@@H]3CC=C4c5sc(N(C)c6ccccc6)nc5CC[C@]4(C)[C@H]3CC[C@@]21C,87.3%
13,O=c1c2cc(-c3ccc(F)cc3F)ccc2n(Nc2ccccc2)c(=O)n1-c1cccc(C(F)(F)F)c1,-53.7% (active)
14,Cc1cc(Br)ccc1-n1cc(C#N)c(N)c1C(=O)c1ccc(Br)cc1,95.7%
15,C#Cc1cc(OC)c(C(=O)Nc2ccc(F)cc2C(=O)Nc2cccc(S(=O)(=O)C(F)(F)F)c2)cn1,-49% (active)
16,COc1ccc([C@@H]2C(=O)N(c3cc(OC)c(OC)c(OC)c3)[C@H]2c2ccc(OC)c(O)c2)cc1,-22.9% (active)
17,CC[C@H](CC[C@@H](C)[C@H]1CC[C@H]2[C@@H]3CC(=O)C4=CC(=O)/C(=C/c5ccc([N+](=O)[O-])cc5)C[C@]4(C)[C@H]3CC[C@]12C)C(C)C,96.7%
18,O=[N+]([O-])c1ccc(NC(=S)NNC(=S)Nc2ccc(F)cc2)cc1,89.9%
19,Cn1c(SCC(=O)c2ccc(F)cc2)nc2ccccc2c1=O,91.6%
20,CSc1ccc(C(=NNS(=O)(=O)c2ccc(C)cc2)c2ccc(Cl)cc2)cc1,99.3%

row,SMILES,growth
1,CCNCCOc1ccc(/C(=C(/CC)c2ccc(Cl)cc2)c2ccc(OCCCN(C)C)cc2)cc1,-95.2% (active)
2,CN1CCN(Cc2ccc(NC(=O)c3cncc(C#Cc4cnc5ccc(NCCO)nn45)c3)cc2C(F)(F)F)CC1,-22.2% (active)
3,NNc1nnc2nc(Nc3ccccc3)nc(Nc3ccc(S(N)(=O)=O)cc3)n12,101%
4,O=C(Nc1ccc(Cl)c(C(F)(F)F)c1)Nc1ccc2oc(=O)ccc2c1,41.4%
5,O=S(=O)(Oc1ccc(-c2cn3ccoc3n2)cc1)C1CCCCC1,91.1%
6,CC1(C)CC[C@]2(C(=O)NCCCCCCN(CCCN)CCCN)CC[C@]3(C)C(=CC[C@@H]4[C@@]5(C)CC[C@H](O)C(C)(C)[C@@H]5CC[C@]43C)[C@@H]2C1,101%
7,Cc1ccc(S(=O)(=O)NCCCNc2nc(Nc3ccc(N4CCN(C)CC4)cc3)nc3ccsc23)cc1,-84.1% (active)
8,CCCCN1C(=O)/C(=c2\sc3n(c2=O)C2C(NN=3)N(CC)C(=O)N2CC)c2cccc(C)c21 (stereo not given),29.6%
9,O=C(/C=C/c1csc(Br)n1)NO,-33.1% (active)
10,FC(F)(F)c1cc(Br)cc(-c2cc(-c3ccc4c(c3)OCCO4)[nH]n2)c1,17.9%
11,N#Cc1nc(-c2ccccc2)oc1N1CCC(C2(C(F)(F)F)N=N2)CC1,99.2%
12,Fc1cc(F)cc(NNC(=S)c2ccccc2)c1,46.2%
13,CCOC(=O)c1ccc(NC2=CC(=O)C(C)=C(C)C2=O)cc1,91.6%
14,CC1=C(C)C(=O)C(Nc2ccc(C)c(C)c2)=C(Br)C1=O,89.1%
15,Clc1cccc(/C=N/Nc2nc(N/N=C/c3cccc(Cl)c3)nc(N3CCCCC3)n2)c1,80.6%
16,COc1cc(NC(=O)Nc2cccc(-c3cc(=O)c4c(OC)c(OC)c(OC)cc4o3)c2)cc(OC)c1OC,43%
17,CN1CCN(c2ccc(C(=O)/C=C/c3cc(F)cc(C(F)(F)F)c3)cc2)CC1,71.3%
18,O=C(CCCCCCN1CC(=O)N2[C@@H](c3ccc(Cl)s3)c3[nH]c4ccccc4c3C[C@H]2C1=O)NO,19.7%
19,CCC(=C(c1ccc(OCCN2CCCCCC2)cc1)c1ccc(OCCN2CCCCCC2)cc1)c1ccc(Cl)cc1,21.5%
20,C#CCOc1ccc(-c2csc(NC(=O)C=C)n2)cc1NS(=O)(=O)c1cccc2c(N(C)C)cccc12,63.6%
